Test results as given in ChEMBL document CHEMBL3988442, “University of Dundee, Small-Polar-MMV Screening Library” (2021).
Hit rate of the full screen: of about 38,000 compounds, about 1,200 (3.2%) showed an effect of 50% or more. The median lay at about -58%. The sample as a whole holds a higher share of strong results than the screen did.

test system: Plasmodium falciparum; assay: Calibr Malaria Delayed Death Assay SOP; assay type: functional, organism-based; set-up: scale not given: in the data most compounds retested in dose-response had high values; conditions: concentration 4.99e-06 (unit not given; other assays of the set use mol/L)

First: Cc1cc(N2CCC(c3ncc[nH]3)CC2)nc(N)n1
Second: Cc1cc(N2CCC(c3ncc[nH]3)CC2)cc(C)n1
The “Percent Effect” value of the first is higher: -29.26% for the first, -30.44% for the second.

Compared with Cc1cc(N2CCC(c3ncc[nH]3)CC2)c2ccccc2n1, CCn1ccnc1C1CCN(Cc2cccc(C)n2)CC1 is lower in “Percent Effect” value: 61.5% for the first, -98.55% for the second.

Going from Cc1cc(C(=O)N2CC(O)CO2)c2cccc(C)c2n1 (configuration not stated) to CCn1c(C)cc(C(=O)N2CCC(Nc3ccc(C)nn3)CC2)c1C, the “Percent Effect” value rises from -103.4% to -49.09%.

First: Cn1nc(C(=O)NC2(c3ccc(Cl)cc3)CCCC2)ccc1=O
Second: CN1CCN(Cc2ccc(F)cc2)Cc2cccnc21
The “Percent Effect” value of the first is higher: 37.39% for the first, -11.04% for the second.

First: Cc1nccn1Cc1nnc(C2CCCN(c3ncccc3F)C2)n1C (configuration not stated)
Second: COCCn1ccnc1C1CCCN(c2ncnc3c(C)csc23)C1 (configuration not stated)
The “Percent Effect” value of the first is higher: -123.3% for the first, -130.5% for the second.

First: COCc1noc(Cn2c(C3CC3)nc3ccccc32)n1
Second: COC(=O)COn1c(SC)nc2ccccc2c1=O
The “Percent Effect” value of the first is lower: -91.38% for the first, -26.25% for the second.

Going from Cn1cc(C2(C)CN(Cc3ccc(Cl)c(F)c3)CCO2)cn1 (configuration not stated) to CC(C)n1ccnc1C1CCN(Cc2ccc(Cl)c(F)c2)CC1, the “Percent Effect” value rises from -40.79% to 33.02%.

Compared with COc1cccc(C(=O)N2CCCC2c2ncc3c(n2)CCN(C)C3)c1 (configuration not stated), COc1ccc2cnn(CC(=O)NC3CCCCC3)c(=O)c2c1OC is higher in “Percent Effect” value: -46.26% for the first, -20.95% for the second.

First: O=C(NCCc1nccs1)N1CCC(n2cccc2)CC1
Second: COC(=O)C(O)C1CCN(CCc2ccncc2)CC1 (configuration not stated)
The “Percent Effect” value of the first is lower: -128.4% for the first, -64.35% for the second.

Going from Cc1nc(CNC(=O)Nc2cc(C(F)(F)F)c[nH]c2=O)cs1 to Cc1nc(CN2CCC3(CCCN(Cc4ccncc4)C3)C2=O)cs1.O=C(O)C(F)(F)F.O=C(O)C(F)(F)F.O=C(O)C(F)(F)F (configuration not stated), the “Percent Effect” value rises from -139.2% to -86.96%.

Going from Cc1cc(Cl)ccc1S(=O)(=O)NCC(C)N1CCN(C)CC1 (configuration not stated) to Cc1cccc(S(=O)(=O)NCC(C)N2CCN(C)CC2)c1Cl (configuration not stated), the “Percent Effect” value rises from 73.33% to 80.79%.

First: O=S(=O)(NCC(O)c1cccs1)c1ccccc1Cl (configuration not stated)
Second: Cc1c(Cl)cccc1S(=O)(=O)NCC(O)c1cccn1C (configuration not stated)
The “Percent Effect” value of the first is lower: -35.17% for the first, -3.502% for the second.

First: COc1ccc(S(=O)(=O)NCC(c2cccn2C)N(C)C)c(C)c1 (configuration not stated)
Second: Cc1cc(F)ccc1S(=O)(=O)NCC(O)c1cccn1C (configuration not stated)
The “Percent Effect” value of the first is higher: 47.32% for the first, -27.19% for the second.

First: CC(CNS(=O)(=O)c1cccc(Cl)c1)N1CCN(C)CC1 (configuration not stated)
Second: CC(NCCNS(=O)(=O)c1cccc(Cl)c1)C1CCOCC1 (configuration not stated)
The “Percent Effect” value of the first is higher: 77.12% for the first, 24.26% for the second.

First: CC(=O)N1C[C@H](NS(=O)(=O)c2cccc(Cl)c2)[C@@H](C(C)C)C1
Second: Cc1cccc(CN2CCC(NS(C)(=O)=O)CC2)n1
The “Percent Effect” value of the first is lower: -122% for the first, -83.22% for the second.

First: Cc1cccc(-n2nnnc2C(C)(C)Nc2ccccc2C)c1
Second: Cc1cccc(CNC2CCN(CCc3ccncc3)CC2)c1C
The “Percent Effect” value of the first is lower: -66.56% for the first, 75.22% for the second.

First: O=C(c1ccc2c(c1)COC2)N1CCCN(Cc2cscn2)CC1
Second: O=C(c1c(O)cnc2ccccc12)N1CCCSCC1
The “Percent Effect” value of the first is lower: -90.53% for the first, -75.93% for the second.

Going from Cc1nn(C)c(N2CCCN(C)CC2)c1CNC(=O)CC(C)(C)C to Cc1nn(Cc2ccc(C(=O)NCCCN3CCCC3=O)o2)c(C)c1Br, the “Percent Effect” value falls from -44.23% to -82.86%.

First: CCc1cc(NCCCOC2CCCC2)ncn1
Second: Cc1csc2c(N3CCC(NCCCc4ccncc4)CC3)ncnc12
The “Percent Effect” value of the first is lower: -19.37% for the first, 63.19% for the second.

Going from CN(C)CCN(Cc1cccnc1)C(=O)c1ccn(-c2ccccc2)n1 to N#CCCN(Cc1cccnc1)C(=O)c1ccn(-c2ccccc2)n1, the “Percent Effect” value falls from 87.52% to -29.34%.

Compared with O=C(c1ccn(-c2ccc(F)cc2)n1)N(CCO)Cc1cccnc1, COc1ccc(CC(C)(O)CNC(=O)Cc2cccs2)cc1 (configuration not stated) is lower in “Percent Effect” value: -20.41% for the first, -86.25% for the second.

Going from Cc1ncoc1C(=O)N1CCOC(CC2CCCCC2)C1 (configuration not stated) to O=C(C1CCOCC1)N1CCC2(CC1)CN(c1ccsc1)C(=O)CO2, the “Percent Effect” value falls from -117.2% to -132.3%.

Compared with CCOc1ccc2[nH]c(=O)c(CN3CCCCC3C)cc2c1 (configuration not stated), CCCN1CCC(NCc2ccncc2)CC1 is lower in “Percent Effect” value: -50.88% for the first, -53.14% for the second.

Going from Cc1occc1C(=O)NCC1OCCc2cn(C)nc21.O=C(O)C(F)(F)F (configuration not stated) to CCN1C(=O)CCCC12CCCN(C(=O)c1ccncc1F)C2.O=C(O)C(F)(F)F (configuration not stated), the “Percent Effect” value falls from -17.21% to -52.32%.

First: Cc1nn(CC(=O)NCC2(C(N)=O)CCOCC2)c(C)c1Cl
Second: Cc1nc(CCC(=O)NCC(N)=O)cc(C2CCNCC2)n1
The “Percent Effect” value of the first is higher: -63.22% for the first, -86.52% for the second.

Going from COc1ccccc1CNc1c(N2CCN(C(C)=O)CC2)c(=O)c1=O to COCCN1Cc2ccccc2C2(CCN(C(=O)c3ccno3)CC2)C1, the “Percent Effect” value falls from -13.77% to -21.64%.

First: CNC(=O)CCc1cc(C2CCNCC2)nc(C)n1.Cl.Cl
Second: N#Cc1ccc(CNC(=O)NC2CCN(c3ncccn3)CC2)cc1
The “Percent Effect” value of the first is higher: -15.84% for the first, -82.81% for the second.

Compared with CC(C)N(C)Cc1cnc2n1CCN(Cc1cccc(C#N)c1)C2, N#Cc1ccc(CNC2CCN(CCc3ccncc3)CC2)cc1 is higher in “Percent Effect” value: 10.5% for the first, 54.87% for the second.

First: CC(O)(CCc1ccccc1)CNC(=O)c1cccs1 (configuration not stated)
Second: COc1ccc(CC(C)(O)CNC(=O)c2cccs2)cc1 (configuration not stated)
The “Percent Effect” value of the first is lower: -19.61% for the first, 88.99% for the second.

Compared with CC(=O)Nc1nc(CS(=O)(=O)Cc2ccccc2)cs1, Cn1nc(-c2ccccc2)c(Br)c1C(=O)O is lower in “Percent Effect” value: -16.97% for the first, -35.19% for the second.

Compared with COCCN1CCC(NCc2cccnc2)C1 (configuration not stated), Cc1ccc(CNC2CCN(CCc3ccncc3)CC2)s1 is higher in “Percent Effect” value: -54.93% for the first, -5.622% for the second.

Compared with CSc1ccc(CNC2CCN(CCc3ccncc3)CC2)cc1, N#Cc1ccc(CNC(=O)NC2CCN(CC(F)(F)F)C2)cc1 (configuration not stated) is lower in “Percent Effect” value: 92.6% for the first, -80.57% for the second.

First: Cc1csc2c(N3CCC(Cn4cc(C(C)(C)O)nn4)CC3)ncnc12
Second: Cc1cccnc1CN(C)c1ncnc2[nH]ccc12
The “Percent Effect” value of the first is higher: -16.92% for the first, -141.2% for the second.

With O=C(O)C(F)(F)F.O=C(O)C(F)(F)F.c1cncc(OC[C@@H]2CCC[C@@]23CN(Cc2nccs2)CCO3)c1 the “Percent Effect” value was -94.41%.
